Assay results from PubChem BioAssay AID434973 (Sanford-Burnham Center for Chemical Genomics, 2010).
About 4,900 (1.5%) of roughly 330,000 compounds were called active.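 How the source made its calls: active means inhibition above about 50% at the single test dose (limit read from the data); inactive means the rest.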 What follows is part of a selection rich in actives, with near analogues and random picks from the rest.

Molecular target: Sentrin-specific protease 7 (Homo sapiens) (UniProt Q9BQF6)
Assay: SENP7 protease inhibitors, primary screen, biochemical, luminescence, uHTS (AID 434973);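 further: plate controls were DMSO with enzyme for no effect and no enzyme buffer wells for full effect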
Settings: recombinant SENP7, Z-RLRGG-aminoluciferin luminescence, 40 min; at 5 µM; hits give high values

SMILES | inhibition
O=[N+]([O-])c1cccc(C2=NCCS2)c1 | -1.11% (inactive)
O=S(=O)(NCCS(=O)(=O)N1CCN(c2ccccc2)CC1)c1ccc(F)cc1 | 9.28% (inactive)
CCC(C)Cn1c(O)cc2nn(-c3nc4ccccc4s3)c(=O)c-2c1C (stereo not given) | 8.83% (inactive)
[O-][N+]12CCCCC1CCCC2CO (stereo not given) | 5.46% (inactive)
O=C(Nc1nc(-c2cccnc2)cs1)c1ccccc1F | 28.5% (inactive)
O=C(O)c1ccc(S(=O)(=O)N2CCOCC2)o1 | -7.75% (inactive)
COc1ccc2nc(Nc3nc4cc5c(cc4s3)OCCO5)sc2c1 | 52.6% (active)
CCCCSc1nnc(-c2ccc(C)cc2)o1 | 58.9% (active)
Cc1cc(=O)n2[nH]c(-c3cccc(Cl)c3)cc2n1 | 1.33% (inactive)
O=C(Cc1ccc(S(=O)(=O)N2CCOCC2)s1)N1CCN(c2ccc(C(F)(F)F)cc2[N+](=O)[O-])CC1 | -8% (inactive)
COc1ccc(C2CC(=O)C=C(NCC3CCCO3)C2)cc1 (stereo not given) | 5.59% (inactive)
O=C(COC(=O)c1ccc(Br)o1)NC12CC3CC(CC(C3)C1)C2 | 7.39% (inactive)
CN(c1ccccc1)S(=O)(=O)c1ccc(Cl)c(C(=O)OCC(=O)N2CCOCC2)c1 | 3.02% (inactive)
COc1ccccc1N(CC(=O)N/N=C(\C)c1ccccc1O)S(=O)(=O)c1ccc(C)cc1 | 3.18% (inactive)
CCc1ccc2oc(-c3ccc(N)cc3)nc2c1 | 97.1% (active)
O=C(NCc1cccnc1)C(=O)Nc1nc(-c2ccccc2)cs1 | 3.71% (inactive)
CCC(C)(C(=O)NC1CCCC1)N(C(=O)CNC(C)=O)c1ccc(C)cc1 (stereo not given) | -2.07% (inactive)
CCOCCCNC(=S)N1CCC(NC(=O)C2CCCCC2)CC1 | -2.06% (inactive)
CCOC(=O)c1cnc(Nc2nc3ccccc3o2)nc1CSC(=S)N1CCCCC1 | 0.449% (inactive)
CC(OC(=O)CN1C(=O)c2ccccc2C1=O)C(=O)c1ccccc1 (stereo not given) | 5.15% (inactive)
CCOc1ccccc1NC(=O)c1cccnc1 | -1.12% (inactive)
CCOC(=O)c1cnc2[nH]c3ccccc3n2c1=O | 83.7% (active)
Fc1ccccc1/C=N/Nc1cc(N2CCCCC2)ncn1 | 69.8% (active)
CC(=O)N1c2ccc(S(=O)(=O)N3CCCC(C(=O)Nc4ccc(C)cc4C)C3)cc2CC1C (stereo not given) | 7.52% (inactive)
O=C(Nc1ccn(Cc2ccccc2)n1)c1n[nH]c([N+](=O)[O-])c1Cl | 93.9% (active)
Cc1cc(C(=O)N/N=C/c2ccc(N3CCOCC3)cc2)c(C)o1 | 85.5% (active)
COCCn1c(SC(C)C(=O)NC2CC2)nnc1-c1cccc(C)c1 (stereo not given) | 1.39% (inactive)

SMILES | inhibition
O=C(c1cccc([N+](=O)[O-])c1)N1CCN(C(=O)c2ccco2)CC1 | 3.1% (inactive)
O=S(=O)(NCCCc1ccccc1)c1ccc(Br)cc1 | 5.53% (inactive)
CC(C)(C)NC(=O)c1ccc(Cn2cc(C(F)(F)F)ccc2=O)cc1 | -6.25% (inactive)
Cc1ccnc(-n2sc3ccccc3c2=O)n1 | -5.5% (inactive)
Cc1ccc(C2(C)NC(=O)N(CC(=O)Nc3ccccc3C(=O)N3CCCCC3)C2=O)cc1 (stereo not given) | 12.4% (inactive)
CCCCN1Cc2c(nc3cc(-c4ccccc4)[nH]n3c2=O)C1=O | -4.67% (inactive)
CCC(C(=O)NC1CCCC1)N(C(=O)c1snc(C(N)=O)c1N)c1ccc2c(c1)OCCO2 (stereo not given) | 5.07% (inactive)
CCOC(=O)N1CCC(NC(=O)CN2C(=O)COc3ccc(C(C)(C)C)cc32)CC1 | -10.5% (inactive)
CCOC(=O)c1c(N)sc2c1CCCC2=O | -8.61% (inactive)
Cc1csc(NC(=O)c2ccc(C)s2)n1 | 0.528% (inactive)
CC(=O)Nc1cccc(-c2nc3ccccc3s2)c1C | -8.72% (inactive)
O=C(CN1CCN(c2ccccc2F)CC1)c1ccc2c(c1)OCO2 | 8.23% (inactive)
CN(C)C(=O)c1ccc(NC(=O)COC(=O)c2cc3c(s2)CCCCC3)cc1 | -2.04% (inactive)
CCc1noc(C)c1C(=O)Nc1nc2ccc(OC)cc2s1 | 53.6% (active)
Cc1noc(C)c1COc1ccc2ccc(=O)oc2c1 | -8.22% (inactive)
CCN(CC(=O)NCC(=O)Nc1cccc(C)c1C)Cc1ccccc1 | 1.52% (inactive)
CCC(=O)NC(Nc1cc(C)ccn1)(C(F)(F)F)C(F)(F)F | 98.5% (active)
O=C(O)/C=C/c1ccc2c(c1)OCCO2 | 2.14% (inactive)
COc1cc2ccccc2cc1C(=O)Nc1ccncc1 | 7.87% (inactive)
Cc1ccnc(NC(=O)c2ccoc2C)c1 | 71.9% (active)
COc1ccc(/C(C)=N/N2CCOCC2)c(O)c1 | 9.39% (inactive)
COc1ccc(C(=O)O/N=C(\N)c2ccccn2)cc1[N+](=O)[O-] | 10.4% (inactive)
Cc1ccc(OC(=O)c2cc3ccccc3o2)cc1 | 80.7% (active)
Cc1ccc2cc3cc(C(=O)N4CCCCCC4)oc3nc2c1 | 55.3% (active)
O=C(NCc1ccccn1)c1c(O)c2c([nH]c1=O)CCCC2 | 53.8% (active)
Cc1cc2nc(-c3ccc(NC(=O)c4cccnc4)cc3)oc2cc1C | -3.95% (inactive)
Cc1cc(O)c(NC(=O)c2ccc(C)c([N+](=O)[O-])c2)cc1C | -7.98% (inactive)

SMILES | inhibition
CCCCN(C(=O)C1CCC1)c1c(N)n(Cc2ccccc2)c(=O)[nH]c1=O | 5.98% (inactive)
CSCCNCc1cn(-c2ccc(F)cc2F)nc1-c1ccccc1C | 8.28% (inactive)
Cn1c(Nc2cccc(Cl)c2)nc2ccccc21 | 4.17% (inactive)
Nc1nc(SCc2cccc(Br)c2)n[nH]1 | 0.492% (inactive)
Cc1ccc(CCCOC(=O)C[N+]2(C)CCCC2)cc1 | 8.46% (inactive)
COc1ccc(/C=N/Nc2ccccc2C(=O)O)cc1 | 94.3% (active)
Cc1ccc(NC(=O)c2cc(-c3ccccc3O)n[nH]2)cc1C | -11.8% (inactive)
O=C(NCCC1=CCCCC1)C1CCN(Cc2cnn(-c3ccccc3)c2-n2cccc2)CC1 | -3.45% (inactive)
Cc1nc(NC(=O)c2ccc3c(c2)OCCO3)ccc1Br | 87.2% (active)
O=C(CN1C(=O)NC2(CCCCCC2)C1=O)NCc1cccs1 | 3.72% (inactive)
CCn1c(NC(=O)c2nn(C)cc2Br)nc2ccccc21 | -3.05% (inactive)
Cc1nc2ccccc2c(=O)n1-c1ccc(NS(=O)(=O)c2ccc(F)cc2F)cc1 | -0.987% (inactive)
Cc1ccc(-n2c(C)cc(C(=O)CSc3nnc4ccccn34)c2C)cc1 | -18.4% (inactive)
S=C(Nc1ccc2c(c1)OCO2)N1CCCC1 | -4.52% (inactive)
CC(Oc1ccc(F)cc1F)C(=O)/C=C/N(C)C (stereo not given) | 11.5% (inactive)
CCc1ccc(-c2cc(C(=O)NCc3ccco3)c3ccccc3n2)s1 | 6.27% (inactive)
Cc1ccccc1N/N=C/c1ccc(N2CCOCC2)cc1 | -3.84% (inactive)
Cc1ccc(-c2csc(NC3OC(=O)c4ccccc43)n2)cc1 (stereo not given) | -11.5% (inactive)
O=C(Nc1ncccc1O)c1ccc(C(=O)c2ccccc2)cc1 | -3.01% (inactive)
COc1ccc(NC(=O)C2COc3ccccc3O2)cc1 (stereo not given) | -20.8% (inactive)
CC1CC(C)CN(CCC(=O)Nc2ccc3c(c2)CCC3)C1 (stereo not given) | 5.5% (inactive)
COc1ccc(-c2csc(Nc3ccccn3)n2)cc1 | 86.2% (active)
Nc1nonc1-n1nnc(C(=O)N/N=C/c2ccc(Cl)cc2)c1-c1ccc2c(c1)OCO2 | -3.14% (inactive)
O=C(c1ccc2nc(N3CCOCC3)sc2c1)N1CCN(c2ccc(Cl)cc2)CC1 | 0.5% (inactive)
Cc1ccc(NC(=O)c2sccc2C)cc1[N+](=O)[O-] | 83.7% (active)
Cn1cccc1C(=O)OCC(=O)NCCc1ccccc1 | -5.93% (inactive)
CCOc1ccc2nc(C(=O)N3CCCC(C)C3)sc2c1 (stereo not given) | 67.4% (active)

SMILES | inhibition
O=C(Nc1ccccc1-c1nc2ccccc2[nH]c1=O)c1cccs1 | -0.595% (inactive)
CN1C/C(=C/c2cccs2)C(=O)/C(=C\c2cccs2)C1 | 7.35% (inactive)
Cc1ccc(SCC(=O)Nc2ncc(C)s2)cc1 | -2.81% (inactive)
Cc1cc(NC(=O)C(C)SCC(=O)Nc2ccccc2N2CCCCC2)no1 (stereo not given) | 7.37% (inactive)
CCOc1ccc(C(=O)Nc2cccc(SC)c2)cc1 | 88.7% (active)
CC(NCc1ccccc1OC1CCCC1)c1ccccc1 (stereo not given) | 8.44% (inactive)
Cc1nc(-c2ccc([N+](=O)[O-])cc2)c(-c2ccccc2)o1 | -7.84% (inactive)
CCOC(=O)NNc1cc(C(F)(F)F)ccn1 | 13.9% (inactive)
COc1cc(C(=O)OC2CCOC2=O)c([N+](=O)[O-])cc1OC (stereo not given) | -1.58% (inactive)
Cc1ccccc1C(=O)N1CCN(c2ccc(NC(=O)c3cccs3)cc2)CC1 | -2.29% (inactive)
C/C(=N\NC(=O)c1ccoc1C)c1ccccc1O | 51.5% (active)
COc1ccc(C2c3c(C)nn(-c4ccccc4)c3NC(=O)N2c2ccccc2)cc1 (stereo not given) | 3.05% (inactive)
NC(=O)c1ccccc1N=Cc1ccc2ccccc2c1 | 66.6% (active)
Cc1cccc(-c2noc(CCC(=O)NC3CCCC3)n2)c1 | -8.85% (inactive)
CCCc1cc(=O)oc2c(C)c(OCC(=O)Nc3ccccn3)ccc12 | 70.1% (active)
O=C(c1ccc(=O)oc1)N1CCC(C(O)(c2ccccc2)c2ccccc2)CC1 | -5.43% (inactive)
C(=N\Nc1ccc2ccccc2n1)/c1ccc2c(c1)OCO2 | 96.1% (active)
O=C(Nc1ccc2oc(-c3ccc4ccccc4c3)nc2c1)c1cccs1 | -22.1% (inactive)
CN(C)S(=O)(=O)c1cc(NC(=O)CN2C(=O)NC3(CCCc4ccccc43)C2=O)ccc1Cl (stereo not given) | -13.5% (inactive)
O=C(O)C1=CCCN(CCON=C(c2ccccc2)c2ccccc2)C1 | 1.76% (inactive)
COc1cc(CNC2CCCCC2)c(Br)cc1OC1CCCC1 | -2.57% (inactive)
O=C1c2ccccc2NC(c2ccccn2)N1NS(=O)(=O)c1ccccc1 (stereo not given) | 0.965% (inactive)
CS(=O)(=O)N1CCN(C(=O)CSc2ccccc2)CC1 | -0.93% (inactive)
CCOc1ccc(-n2cnnn2)cc1S(=O)(=O)N1CCC(C)CC1C (stereo not given) | 7.69% (inactive)
